This is an account of results in PubChem BioAssay.

Activity calls are given as the source filed them. Unless noted, no rule for the calls is given here.

For assay [1], the system named is Wnt5a (protein binding on small-molecule microarray). The assay is described as follows: small molecules binding Wnt5a protein – biophysical, small-molecule microarray, 635/667 nm fluorescence, primary screen (AID 1142).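 Also: fluorescence read at 667 nm with signal to noise per printed feature.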 As to conditions: 635 nm fluorescence, higher = more signal.
Assay [2] in a line: ATP-based viability of Huh7 replicon cells – cell-based, CellTiter-Glo luminescence, basal, 48 h, cytotoxicity control for HCV replication inhibitor project, primary screen (AID 1143).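 Also: Huh7 hepatoma cells carrying a hepatitis C replication reporter with no stimulus; test concentration not given here.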 The note with it: higher = more signal, called active from +8 up or from −8 down.
Assay [3] in a line: Pseudomonas biofilm growth suppression – PAO1 strain, BacTiter-Glo luminescence, LB-PBS, primary screen (AID 1144). As to conditions: P. aeruginosa PAO1 biofilm, 12 h, higher = more signal.
A short description of assay [4]: basal CRE-LacZ reporter activity in PC12 – cell-based, unstimulated, primary screen (AID 1145). As to conditions: no forskolin, luminescence, 4.5 h, higher = more signal, called active from +8 up or from −8 down.
A short description of assay [5]: forskolin-driven CRE-LacZ activity in PC12 – cell-based, CRE-LacZ reporter, forskolin-stimulated, primary screen (AID 1146).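 Also: PC12 cells with 6xCRE LacZ reporter stimulated by forskolin 10 µM; beta-galactosidase reporter signal reflecting CREB driven transcription.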 The note with it: luminescence, 4.5 h, higher = more signal, called active from +8 up or from −8 down.
The target of assay [6] is Streptavidin (Streptomyces avidinii) (UniProt P22629). The assay is described as follows: compounds binding control protein streptavidin – biophysical, small-molecule microarray, 635/667 nm fluorescence, artefact control for SMM compound annotation, primary screen (AID 1147).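 Also: signal reflects streptavidin binding to arrayed compounds as a control protein.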 As to conditions: higher = more signal.
Assay [7] is described as follows: probe aInhba binding on compound microarray – biochemical, small-molecule microarray, 635/667 nm fluorescence, primary screen (AID 1148).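 Also: score merges 667nm spot fluorescence with signal-to-noise for antibody binding to printed compounds.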 The note with it: higher = more signal.
Assay [8] concerns the target Torsin-1A (Homo sapiens) (UniProt O14656). The assay is described as follows: TOR1A wild-type binding on microarray – cell lysate, small-molecule microarray, lysate, 635/667 nm, primary screen (AID 1149). As to conditions: COS7 hTOR1A-WT lysate, 635 nm fluorescence, higher = more signal.
Assay [9] shares this target. The assay is described as follows: torsin A mutant lysate binding on microarrays – cell lysate, small-molecule microarray, COS7 lysate, 635/667 nm fluorescence, primary screen (AID 1150).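 Also: score pools 667 nm emission and signal to noise measuring lysate protein binding.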 As to conditions: COS7 hTOR1A mutant lysate, 635 nm fluorescence, higher = more signal.
For assay [10], the system named is Sonic hedgehog protein (Shh). The assay is described as follows: Sonic hedgehog microarray binding compounds – biochemical, small-molecule microarray, 635/667 nm fluorescence, primary screen (AID 1151).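 Also: Shh protein binding to compounds spotted on small-molecule microarray slides; score combines spot fluorescence intensity with signal-to-noise across triplicate slides.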 The note with it: 635 nm fluorescence, higher = more signal.
Assay [11] in a line: optical density shifts of acrAB sulA E. coli – strain DRC41, OD650, 48 h, E. coli filamentation inducer project, primary screen (AID 1152).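 Also: E. coli MC1000 strain DRC41 lacking acrAB efflux pump and sulA.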 As to conditions: higher = more signal, called active from +8 up or from −8 down.
Assay [12] in a line: probe aLefty1 binding on compound microarray – biochemical, small-molecule microarray, 635/667 nm fluorescence, primary screen (AID 1153).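 Also: score merges spot fluorescence with signal-to-noise ratio from the scanned slide images.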 As to conditions: higher = more signal.
The nature of assay [13]: plasmodial surface anion channel blockers, osmotic lysis – cell-based, P. falciparum Indochina, OD700, 1 h, primary screen (AID 1154). The note with it: P. falciparum Indochina infected RBC osmotic lysis, higher = more signal, called active from +8 up or from −8 down.
Assay [14] is described as follows: plasmodial surface anion channel blockers, osmotic lysis – cell-based, P. falciparum Indochina, OD700, 2 h, primary screen (AID 1155).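 Also: lysis reports solute entry through the parasite surface anion channel PSAC.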 The note with it: P. falciparum Indochina infected erythrocytes, higher = more signal, called active from +8 up or from −8 down.
Assay [15] can be described thus: changes in parasitized red cell lysis, either direction – P. falciparum Indochina, OD700, 3 h, PSAC antagonist project, primary screen (AID 1156). The note with it: P. falciparum-infected erythrocytes, osmotic lysis, higher = more signal, called active from +8 up or from −8 down.
The nature of assay [16]: plasmodial surface anion channel blockers, osmotic lysis – cell-based, P. falciparum Indochina, OD700, 18 h, primary screen (AID 1157). As to conditions: P. falciparum Indochina infected erythrocytes, osmotic lysis OD700, 18 h; higher = more signal, called active from +8 up or from −8 down.
The nature of assay [17]: S6 kinase pathway phospho-S6 level changes – cell-based, A549, cytoblot, luminescence, serum-stimulated, primary screen (AID 1158).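 Also: serum-stimulated A549 lung adenocarcinoma cells; signal is phosphorylated S6 detected by cytoblot immunostaining with HRP secondary.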 The note with it: 5 h, higher = more signal.
The target of assay [18] is NADPH oxidase 2 (Homo sapiens) (UniProt P04839). The assay is described as follows: compounds shifting NOX2 Amplex Red fluorescence – cell-based, HEK293-NOX2, PMA-stimulated, NOX inhibitor project, primary screen (AID 1159). Also: test concentration not given here. The note with it: 45 min, higher = more signal, called active from +8 up or from −8 down.
The target of assay [19] is NADPH oxidase 4 (Homo sapiens) (UniProt Q9NPH5). The assay is described as follows: compounds shifting NOX4 Amplex Red fluorescence – cell-based, HEK293-NOX4, tetracycline-induced, NOX inhibitor project, primary screen (AID 1160). The note with it: HEK293-NOX4, Amplex Red H2O2 fluorescence, 45 min; higher = more signal, called active from +8 up or from −8 down.
Assay [20] deals with NADPH oxidase 5 (Homo sapiens) (UniProt Q96PH1). The assay is described as follows: compounds shifting NOX5 Amplex Red fluorescence – cell-based, HEK293-NOX5, NOX inhibitor project, primary screen (AID 1161). The note with it: HEK293-NOX5, ionomycin, 45 min, higher = more signal.
Chain of NADPH oxidase 5 (Homo sapiens) (Q96PH1 whole entry, looked up): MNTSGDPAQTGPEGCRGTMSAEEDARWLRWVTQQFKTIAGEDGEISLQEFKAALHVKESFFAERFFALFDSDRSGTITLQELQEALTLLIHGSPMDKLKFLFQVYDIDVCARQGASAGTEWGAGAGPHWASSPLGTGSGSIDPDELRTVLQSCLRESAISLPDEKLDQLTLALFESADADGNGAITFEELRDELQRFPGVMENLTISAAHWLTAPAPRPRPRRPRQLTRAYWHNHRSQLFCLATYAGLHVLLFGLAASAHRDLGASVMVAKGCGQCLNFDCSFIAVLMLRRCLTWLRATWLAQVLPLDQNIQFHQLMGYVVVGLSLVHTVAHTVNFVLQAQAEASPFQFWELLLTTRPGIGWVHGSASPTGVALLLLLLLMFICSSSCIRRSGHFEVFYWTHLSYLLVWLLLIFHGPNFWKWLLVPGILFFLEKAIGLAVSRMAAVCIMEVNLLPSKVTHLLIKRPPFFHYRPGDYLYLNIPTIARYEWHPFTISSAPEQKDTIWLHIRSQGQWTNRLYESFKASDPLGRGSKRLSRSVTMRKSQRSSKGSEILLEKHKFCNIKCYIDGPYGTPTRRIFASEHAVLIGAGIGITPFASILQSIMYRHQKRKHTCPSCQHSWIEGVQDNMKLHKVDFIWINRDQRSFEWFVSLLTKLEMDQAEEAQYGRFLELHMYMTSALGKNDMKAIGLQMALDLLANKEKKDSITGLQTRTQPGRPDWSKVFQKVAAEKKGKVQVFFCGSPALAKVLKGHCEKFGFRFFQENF

Chain of Streptavidin (Streptomyces avidinii) (P22629 whole entry, looked up): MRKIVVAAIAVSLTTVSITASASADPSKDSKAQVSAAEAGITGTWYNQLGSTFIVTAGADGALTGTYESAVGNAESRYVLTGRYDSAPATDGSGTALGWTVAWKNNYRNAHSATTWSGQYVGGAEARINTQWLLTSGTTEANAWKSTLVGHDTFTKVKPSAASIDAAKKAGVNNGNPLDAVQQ
Chain of Torsin-1A (Homo sapiens) (O14656 whole entry, looked up): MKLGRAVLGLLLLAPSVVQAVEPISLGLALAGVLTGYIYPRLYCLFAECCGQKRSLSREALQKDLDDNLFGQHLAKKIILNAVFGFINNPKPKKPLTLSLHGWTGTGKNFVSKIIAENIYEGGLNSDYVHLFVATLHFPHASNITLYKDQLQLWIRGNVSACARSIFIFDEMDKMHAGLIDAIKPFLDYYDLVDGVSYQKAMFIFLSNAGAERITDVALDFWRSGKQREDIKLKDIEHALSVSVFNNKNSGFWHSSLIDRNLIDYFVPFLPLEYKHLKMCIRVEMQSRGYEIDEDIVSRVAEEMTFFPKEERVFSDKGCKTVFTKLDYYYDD
Chain of NADPH oxidase 4 (Homo sapiens) (Q9NPH5 whole entry, looked up): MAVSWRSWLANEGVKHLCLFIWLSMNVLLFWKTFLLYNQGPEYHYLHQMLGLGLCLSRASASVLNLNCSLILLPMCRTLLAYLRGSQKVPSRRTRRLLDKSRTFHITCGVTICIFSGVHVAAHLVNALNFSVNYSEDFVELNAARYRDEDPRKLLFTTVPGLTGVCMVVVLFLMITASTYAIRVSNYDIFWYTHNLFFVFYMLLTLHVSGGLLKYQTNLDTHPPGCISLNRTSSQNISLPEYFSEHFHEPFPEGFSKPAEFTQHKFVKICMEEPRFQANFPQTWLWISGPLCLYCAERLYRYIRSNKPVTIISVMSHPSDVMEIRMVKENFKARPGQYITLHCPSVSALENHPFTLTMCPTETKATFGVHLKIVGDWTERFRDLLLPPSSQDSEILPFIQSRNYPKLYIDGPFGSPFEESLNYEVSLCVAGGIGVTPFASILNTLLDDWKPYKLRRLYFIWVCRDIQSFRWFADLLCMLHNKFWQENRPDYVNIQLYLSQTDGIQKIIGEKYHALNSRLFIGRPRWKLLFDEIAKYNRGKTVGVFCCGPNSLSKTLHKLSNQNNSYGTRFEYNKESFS
Chain of NADPH oxidase 2 (Homo sapiens) (P04839 whole entry, looked up): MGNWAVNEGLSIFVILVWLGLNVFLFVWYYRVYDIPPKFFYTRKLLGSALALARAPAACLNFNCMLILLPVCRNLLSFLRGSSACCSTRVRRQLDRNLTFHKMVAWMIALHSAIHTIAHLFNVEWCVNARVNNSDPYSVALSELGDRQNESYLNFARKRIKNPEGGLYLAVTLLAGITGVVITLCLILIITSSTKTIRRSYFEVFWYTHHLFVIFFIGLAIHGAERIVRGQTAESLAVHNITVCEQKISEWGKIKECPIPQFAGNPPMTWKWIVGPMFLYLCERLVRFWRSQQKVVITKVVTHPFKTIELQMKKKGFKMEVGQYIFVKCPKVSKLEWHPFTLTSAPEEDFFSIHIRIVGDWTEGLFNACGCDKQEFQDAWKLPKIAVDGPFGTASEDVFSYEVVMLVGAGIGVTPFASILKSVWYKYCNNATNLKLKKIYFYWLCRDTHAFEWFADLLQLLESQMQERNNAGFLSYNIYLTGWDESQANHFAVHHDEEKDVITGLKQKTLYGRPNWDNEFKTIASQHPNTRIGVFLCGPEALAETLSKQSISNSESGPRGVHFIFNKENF

Turning to `C=CCOC(=O)[C@H]1[C@@H]2C(=O)O[C@@H](c3ccccc3)[C@@H](c3ccccc3)N2[C@@H](c2ccc(OCCOC(=O)[C@H]3C[C@H]4C(=O)N[C@@H](Cc5ccccc5)C(=O)N4[C@H]3c3ccc(O)cc3)cc2)[C@]12C(=O)Nc1ccccc12`, the composite z-score in [1] was 0.354; in [6] it was -0.261; in assay [7], -0.171; with Torsin-1A (Homo sapiens) [8], 0.419; in the assay with Torsin-1A (Homo sapiens) [9], 0.278; in assay [10] it was 1.92. Further, the composite z-score in assay [12] was -0.263. Moreover, the z-score was -0.155 (inactive) in assay [2]; -0.0202 (inactive) in assay [3]; 0.285 (inactive) in assay [4]; -0.231 (inactive) in assay [5]; 0.561 (inactive) in [11]; 2.5 (inactive) in assay [13]. The z-score in assay [14] was 1.2 (inactive); in [15], -4 (inactive); in assay [16] it was 0.988 (inactive); in assay [17], 0.338; in [18], 1.83 (inactive); in assay [19] it was 0.898 (inactive). The z-score in assay [20] came out at 1.44.
On to `COc1ccc(-c2ccc3c(n2)CCCN3CC(O)CN2CCCc3nc(C)c(C)cc32)cc1` (stereo not given), for which the composite z-score in assay [1] worked out at 0.268; in assay [6] it was 1.52; in assay [7], 0.276; with Torsin-1A (Homo sapiens) [8] it was 0.785; with Torsin-1A (Homo sapiens) [9] it was 1.15; in assay [10], 1.19. Also, the composite z-score in assay [12] was determined as 0.864. Also, the z-score in [2] was -0.154 (inactive); in assay [3] it was -0.0522 (inactive); in assay [4], -0.0779 (inactive); in assay [5] it was 0.536 (inactive); in [11], 0.125 (inactive); in assay [13] it was 5.76 (inactive). The z-score in assay [14] was 0.894 (inactive); in assay [15], 0.661 (inactive); in assay [16] it was 0.0758 (inactive); in assay [17], -0.0509; in [18] it was 1.05 (inactive); in assay [19] it was -0.305 (inactive). In addition, the z-score in assay [20] was -1.35.
On to `COC(=O)CC=C[C@@H](C)[C@@H](C=NO[C@@H](C)c1cc(-c2c(C)cc(C)cc2C)no1)OC`, for which the composite z-score in [1] is -0.828; in assay [6], -0.432; in assay [7], -0.249; in the assay with Torsin-1A (Homo sapiens) [8], -2.2; in the assay with Torsin-1A (Homo sapiens) [9], -2.18; in [10], -1.46. The molecule further displayed a composite z-score in assay [12] of 0.0004. Moreover, the z-score is -2.12 (inactive) in assay [2]; -0.726 (inactive) in assay [3]; 2.71 (inactive) in assay [4]; -0.254 (inactive) in assay [5]; -1.45 (inactive) in assay [11]; 3.39 (inactive) in assay [13]. Further, the z-score was -0.032 (inactive) in assay [14]; 0.505 (inactive) in assay [15]; -1.37 (inactive) in assay [16]; 2.15 in assay [17]; -1.04 (inactive) in assay [18]; -0.771 (inactive) in [19]. For the same molecule, the z-score in assay [20] is -3.87.
As for `COc1ccc([Si](C)(C)[C@H]2[C@H](CCO)O[C@@]3(C(=O)N(Cc4cccc(NC(=O)[C@H](C)O)c4)c4ccccc43)[C@@H]2C)cc1`, the composite z-score in assay [1] was 0.209; in assay [6] it was 0.394; in [7] it was -0.0468; with Torsin-1A (Homo sapiens) [8] it was 0.715; with Torsin-1A (Homo sapiens) [9] it was 0.916; in assay [10], 1.98. In assay [12], this molecule returned a composite z-score of 0.19. The z-score was -7.96 (inactive) in [2]; -1.52 (inactive) in assay [3]; 3.1 (inactive) in assay [4]; -0.878 (inactive) in [5]; 0.868 (inactive) in assay [11]; 19.7 (active) in [13]. Besides, the z-score is 5.46 (inactive) in assay [14]; 0.334 (inactive) in [15]; 1.8 (inactive) in assay [16]; 0.993 in [17]; -4.7 (inactive) in assay [18]; 0.621 (inactive) in assay [19]. Besides, the z-score in assay [20] is -1.31.
As to `CC(CCN1CCc2nc(-c3ccccc3)c(-c3ccccc3)cc2C1)=NOC(C)CN1CCCCc2nc(C)c(C)cc21` (stereo not given), the composite z-score in assay [1] is 0.0802; in assay [6], 0.393; in assay [7] it was -0.0195; with Torsin-1A (Homo sapiens) [8] it was 0.319; in the assay with Torsin-1A (Homo sapiens) [9], 0.278; in assay [10], 0.569. In [12], the composite z-score was -0.106. Besides, the z-score in assay [2] was 0.168 (inactive); in assay [3] it was -0.075 (inactive); in assay [4], -0.147 (inactive); in assay [5], 0.0715 (inactive); in assay [11] it was -0.934 (inactive); in assay [13], 1.08 (inactive). Moreover, the z-score in [14] is -0.198 (inactive); in [15] it was 0.281 (inactive); in assay [16], 0.343 (inactive); in [17], -0.0953; in assay [18] it was -0.839 (inactive); in assay [19], 0.405 (inactive). Also, the z-score in assay [20] was determined as 0.108.
